Broadly, the AC50 is the midpoint of the concentration-response curve, whichever way the signal moves.

Records with an inconclusive call do not appear. The source made the active and inactive calls. The calls were made as follows, unless noted: active = hit-call score of the fitted dose curve at least 0.9, where 1 is the maximum; inactive = score below 0.9.

A short description of the first assay: STM_H9_CystineISnorm_perc: Stemina devTOX quickPredict H9 human embryonic stem cell (hESC)-based Assay for Cystine (CYSS) Metabolite Biomarker, Normalized (AID 2283713). An outline of the steps:
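Normalized cystine level in conditioned medium from the final 24h of a 72h treatment of pluripotent H9 cells (daily media and compound renewal). Quantified by UPLC-HRMS with C13-labeled internal standard; scaled to median of 0.1% DMSO vehicle wells.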
For `C=CCOC(Cn1ccnc1)c1ccc(Cl)cc1Cl` (configuration not stated), the outcome was inactive.
Same read-out and setting: the same measure for `CC(C)(C)[C@@H](O)[C@@H](Cc1ccc(Cl)cc1)n1cncn1`: “inactive”.
For the compound `S=C(S)NCCNC(=S)S.[Mn+2].[S-]C([S-])=NCCN=C([S-])[S-].[Zn+2]`, the outcome was inactive.
Regarding `C[C@]12C[C@H](O)[C@H]3[C@@H](CCC4=CC(=O)CC[C@@]43C)[C@@H]1CC[C@@H]2C(=O)CO`, the AC50 was 81.5 µM (active).
For `CCCCCOC(=O)COc1cc(N2C(=O)C3=C(CCCC3)C2=O)c(F)cc1Cl`, the result was inactive.
On to `CC(C)(c1ccc(O)cc1)c1ccc(O)cc1`, for which the result was inactive.
With `COC(=O)c1ccccc1C(=O)O`, the outcome was inactive.
As for `N#CSCSc1nc2ccccc2s1`, the AC50 was 15.2 µM (active).
On the same count and under the same terms, the same measure for `CSC(=O)c1cccc2nnsc12`: 81.4 µM (active); for `CN(C)C(=O)Nc1ccc(Cl)c(Cl)c1`: 70.5 µM (active).
`Cc1nn(C)c(Oc2ccccc2)c1C=NOCc1ccc(C(=O)OC(C)(C)C)cc1`: the AC50 is 0.128 µM (active).
As for `N[C@@H](Cc1cc(I)c(Oc2ccc(O)c(I)c2)c(I)c1)C(=O)O`, the outcome was inactive.
On the same count and under the same terms, the value for `CCNc1nc(N)nc(Cl)n1` was “inactive”; that for `O=C(O)C1(C(=O)Nc2ccc(Cl)cc2Cl)CC1` was “inactive”; that for `S=C([S-])NCCNC(=S)[S-].[Mn+2]` was “inactive”.
Take `O=C(c1ccc(O)cc1O)c1ccc(O)cc1O`: the AC50 is 18.5 µM (active).
In the case of `CCCN(CCC)c1c([N+](=O)[O-])cc(C(F)(F)F)c(N)c1[N+](=O)[O-]`, the result was inactive.
Consider `CC(C)CCCCCCc1ccc(O)cc1`, for which the AC50 is 70 µM (active).
`O=C(Nc1ccc([N+](=O)[O-])cc1Cl)c1cc(Cl)ccc1O`: the result was inactive.
Regarding `CCN(Cc1c(F)cccc1Cl)c1c([N+](=O)[O-])cc(C(F)(F)F)cc1[N+](=O)[O-]`, the outcome was inactive.

A short description of a further assay: STM_H9_OrnCyssISnorm_ratio: Stemina devTOX quickPredict H9 human embryonic stem cell (hESC)-based Assay for Ornithine (ORN):Cystine (CYSS) Ratio (AID 2283714; active = hit-call score of the fitted dose curve at least 0.9, where 1 is the maximum). Summed up:
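Ratio of internal-standard-normalized ornithine to cystine, measured by UPLC-HRMS in spent media from the last 24 h. H9 cells kept pluripotent, dosed 72 h with daily media and compound renewal; DMSO 0.1% serves as baseline.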
As to `CC(C)(C)[C@@H](O)[C@@H](Cc1ccc(Cl)cc1)n1cncn1`, the half-maximal activity concentration (AC50) is 88.7 µM (active).
With `S=C(S)NCCNC(=S)S.[Mn+2].[S-]C([S-])=NCCN=C([S-])[S-].[Zn+2]`, the result was inactive.
`C[C@]12C[C@H](O)[C@H]3[C@@H](CCC4=CC(=O)CC[C@@]43C)[C@@H]1CC[C@@H]2C(=O)CO`: the AC50 is 93.8 µM (active).
Take `CCCCCOC(=O)COc1cc(N2C(=O)C3=C(CCCC3)C2=O)c(F)cc1Cl`: the outcome was inactive.
Still for that read-out and setting: the value for `CC(C)(c1ccc(O)cc1)c1ccc(O)cc1` was “inactive”; that for `COC(=O)c1ccccc1C(=O)O` was “inactive”.
As for `N#CSCSc1nc2ccccc2s1`, the AC50 was 16.4 µM (active).
The same measure, in the same setting: the same measure for `CSC(=O)c1cccc2nnsc12`: 78.6 µM (active); for `CN(C)C(=O)Nc1ccc(Cl)c(Cl)c1`: 82.4 µM (active).
The same measure, in the same setting: the value for `Cc1nn(C)c(Oc2ccccc2)c1C=NOCc1ccc(C(=O)OC(C)(C)C)cc1` was 0.0589 µM (active).
Turning to `N[C@@H](Cc1cc(I)c(Oc2ccc(O)c(I)c2)c(I)c1)C(=O)O`, the outcome was inactive.
On to `CCNc1nc(N)nc(Cl)n1`, for which the outcome was inactive.
Regarding `O=C(O)C1(C(=O)Nc2ccc(Cl)cc2Cl)CC1`, the AC50 was 9.92 µM (active).
As for `S=C([S-])NCCNC(=S)[S-].[Mn+2]`, the result was inactive.
For the compound `CC(C)CCCCCCc1ccc(O)cc1`, the AC50 was 75.7 µM (active).
As to `O=C(Nc1ccc([N+](=O)[O-])cc1Cl)c1cc(Cl)ccc1O`, the outcome was inactive.
On the same count and under the same terms, the value for `CCN(Cc1c(F)cccc1Cl)c1c([N+](=O)[O-])cc(C(F)(F)F)cc1[N+](=O)[O-]` was “inactive”.

Another assay can be described thus: CEETOX_H295R_MTT_cell_viability: Viability Assessment in the CeeTox HT-H295R MTT Assay (AID 2283718).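 As to AC50: curve fitted both ways so AC50 may mark viability loss or gain.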 Summed up: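 MTT reduction (0.5 mg/ml, 4 h at 37 C; absorbance at 570 and 650 nm) gave viability as background-corrected percent change versus controls. H295R cells had 48 h forskolin (10 uM) prestimulation, then 48 h chemical exposure at 0.1% DMSO.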
For the compound `CCCCOCCOCCOCc1cc2c(cc1CCC)OCO2`, the result was inactive.
Regarding `C=CCOC(Cn1ccnc1)c1ccc(Cl)cc1Cl` (configuration not stated), the call was inactive.
The same measure, in the same setting: the same measure for `CC(C)(C)[C@@H](O)[C@@H](Cc1ccc(Cl)cc1)n1cncn1`: “inactive”.
For `S=C(S)NCCNC(=S)S.[Mn+2].[S-]C([S-])=NCCN=C([S-])[S-].[Zn+2]`, the AC50 is 1.19 µM (active).
For the compound `C[C@]12C[C@H](O)[C@H]3[C@@H](CCC4=CC(=O)CC[C@@]43C)[C@@H]1CC[C@@H]2C(=O)CO`, the compound was classed as inactive.
Still for that read-out and setting: the value for `CCCCCOC(=O)COc1cc(N2C(=O)C3=C(CCCC3)C2=O)c(F)cc1Cl` was “inactive”; that for `CC(C)(c1ccc(O)cc1)c1ccc(O)cc1` was “inactive”.
With `COC(=O)c1ccccc1C(=O)O`, the compound was called inactive.
The same measure, in the same setting: the same measure for `c1ccc2[nH]c(-c3cscn3)nc2c1`: “inactive”.
The same measure, in the same setting: the value for `CSC(=O)c1cccc2nnsc12` was “inactive”.
Still for that read-out and setting: the value for `CN(C)C(=O)Nc1ccc(Cl)c(Cl)c1` was “inactive”.
As for `CCNc1nc(N)nc(Cl)n1`, the result was inactive.
On the same count and under the same terms, the value for `C#C[C@]1(O)CC[C@H]2[C@@H]3CCC4=CC(=O)CC[C@@H]4[C@H]3CC[C@@]21CC` was “inactive”; that for `S=C([S-])NCCNC(=S)[S-].[Mn+2]` was “inactive”.
Still for that read-out and setting: the same measure for `CC(=O)[C@H]1CC[C@H]2[C@@H]3CCC4=CC(=O)CC[C@]4(C)[C@H]3CC[C@]12C`: “inactive”; for `CC(=O)S[C@@H]1CC2=CC(=O)CC[C@]2(C)[C@H]2CC[C@@]3(C)[C@@H](CC[C@@]34CCC(=O)O4)[C@H]12`: “inactive”.
Still for that read-out and setting: the value for `CCCCC(CC)CN1C(=O)C2C3C=CC(C3)C2C1=O` (configuration not stated) was “inactive”; that for `CCOC(=O)c1ccc(O)cc1` was “inactive”; that for `O=C(Nc1ccc([N+](=O)[O-])cc1Cl)c1cc(Cl)ccc1O` was “inactive”.
As to `CCN(Cc1c(F)cccc1Cl)c1c([N+](=O)[O-])cc(C(F)(F)F)cc1[N+](=O)[O-]`, the AC50 was 13.3 µM (active).

(Values after PubChem BioAssay (EPA / NIEHS).)
